LANA DNA inh: blocks KSHV LANA C-terminal domain binding to DNA. MBP-C-LANA/FAM-LBS DNA binding, fluorescence polarization. inhibition, % at 9 µM. 340,000 tested, 0.078% active. AID 504423;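 active = highest replicate inhibition at or above 60% at 9 µM, even if other replicates fall short; inactive = all replicates below 60% inhibition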;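 also: 0% = neutral control wells and 100% = 4 µM acridine orange control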
RTF Ca sens act: cardiac RTF calcium sensitization; P19429+P45379; IANBD-labeled TnC RTF fluorescence at EC20 calcium; 0% EC20 calcium, 100% full calcium; activation, % at 7.2 µM; 340,000 tested, 0.24% active;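 active = activation above the mean over all tested compounds plus 3 SD, cut at about 30% in these data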;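 also: rise in fluorescence read as greater calcium sensitivity of cardiac thin filaments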
Keap1-Nrf2 PPI: Keap1-Nrf2 (human) interaction inhibition. Q14145. Keap1 Kelch-Nrf2 peptide fluorescence polarization, 1536-well. inhibition, % at 9.4 µM. 340,000 tested, 0.15% active. AID 504523; in the data active = inhibition above about 12%;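 also: human Keap1 Kelch domain with fluorescein labeled Nrf2 9mer peptide probe; 0% = neutral control wells and 100% = peptide positive control; higher means more block of Keap1 binding to Nrf2 peptide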
E coli Lon inh: E. coli protease La inhibition | purified E. coli Lon protease, fluorescence polarization | 360,000 tested, 0.42% active | P0A9M0 | AID 602123 | inhibition, % at 7.94 µM; in the data active = inhibition above about 13%, passing the limit was not always enough;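 also: 0% = enzyme with probe and DMSO and 100% = no enzyme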
RTF Ca sens inh: cardiac RTF calcium desensitization; 340,000 tested, 0.12% active; IANBD-labeled cardiac RTF, Ca2+ fluorescence; inhibition, % at 7.15 µM;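 active = inhibition above the mean inhibition of all tested compounds plus 3 SD, cut at about 17% in these data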;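 also: assay run at fixed EC70 calcium of 1.6 mM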
LANA-H2B inh: blocks KSHV LANA binding to histone H2A/H2B; AID 2629; 320,000 tested, 0.6% active; cell-free LANA-H2A/H2B peptide, fluorescence polarization; inhibition, % (concentration not given with the values); in the data active = inhibition mostly above about 10%, no sharp cut-off; inactive = mostly below about 6.7%
Target sequence (Q9QR71 whole entry, looked up): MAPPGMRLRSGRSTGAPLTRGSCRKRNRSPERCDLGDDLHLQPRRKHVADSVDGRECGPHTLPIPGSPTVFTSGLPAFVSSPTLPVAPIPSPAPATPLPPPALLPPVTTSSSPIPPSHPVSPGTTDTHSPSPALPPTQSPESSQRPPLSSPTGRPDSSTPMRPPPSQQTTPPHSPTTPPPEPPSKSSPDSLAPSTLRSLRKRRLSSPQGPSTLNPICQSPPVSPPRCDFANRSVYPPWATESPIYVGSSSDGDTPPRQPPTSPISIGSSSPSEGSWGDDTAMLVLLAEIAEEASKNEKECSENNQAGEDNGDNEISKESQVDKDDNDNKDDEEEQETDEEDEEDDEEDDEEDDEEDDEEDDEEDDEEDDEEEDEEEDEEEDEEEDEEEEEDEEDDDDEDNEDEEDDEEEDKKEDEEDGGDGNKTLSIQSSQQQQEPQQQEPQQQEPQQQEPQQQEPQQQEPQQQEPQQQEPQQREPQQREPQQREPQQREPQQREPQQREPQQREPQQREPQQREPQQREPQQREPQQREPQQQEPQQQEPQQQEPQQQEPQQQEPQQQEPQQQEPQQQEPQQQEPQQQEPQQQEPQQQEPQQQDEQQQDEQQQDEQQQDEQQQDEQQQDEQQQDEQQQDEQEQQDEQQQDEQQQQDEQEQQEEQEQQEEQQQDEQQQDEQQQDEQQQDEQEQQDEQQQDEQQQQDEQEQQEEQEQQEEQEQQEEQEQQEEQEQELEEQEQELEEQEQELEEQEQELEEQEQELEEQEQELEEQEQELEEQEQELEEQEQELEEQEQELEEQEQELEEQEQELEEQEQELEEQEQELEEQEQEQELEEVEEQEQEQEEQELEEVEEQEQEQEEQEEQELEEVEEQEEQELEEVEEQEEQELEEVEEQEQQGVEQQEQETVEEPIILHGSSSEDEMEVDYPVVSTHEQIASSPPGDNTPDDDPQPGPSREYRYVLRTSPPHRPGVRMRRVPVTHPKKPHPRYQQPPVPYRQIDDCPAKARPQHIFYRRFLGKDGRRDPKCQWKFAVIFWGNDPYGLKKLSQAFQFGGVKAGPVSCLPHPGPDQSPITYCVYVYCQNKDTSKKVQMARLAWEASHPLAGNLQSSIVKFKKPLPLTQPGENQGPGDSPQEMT
E coli Lon conf: confirmation of E. coli Lon protease inhibitors; inhibition, % at 7.94 µM; 1,400 tested, 31% active; purified E. coli Lon, fluorescence polarization; shares compounds with E coli Lon inh; in the data active = inhibition above about 16%;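 also: 0% = enzyme with probe and DMSO and 100% = no enzyme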
Numbers without * were called inactive; u = inconclusive; x = no result shown. Only some compounds are listed: those with a hit (about 1.3% of all), similar ones and a draw of the others.

SMILES	LANA DNA inh	RTF Ca sens act	Keap1-Nrf2 PPI	E coli Lon inh	RTF Ca sens inh	LANA-H2B inh	E coli Lon conf
CN1c2ccccc2N(C)C1(C)c1ccccc1	11	5	5	38*	-16	-3	3
O=C(c1ccc(CS(=O)c2cccc(Cl)c2)o1)N1CCCCCC1 (stereo unspecified)	0	1	-2	0	2	0	x
O=C(COc1ccc(Br)cc1Cl)NC(=S)N1CCc2ccccc21	1	-4	1	-4	-9	0	x
CCc1ccc(OCC(=O)NC2CCCCC2)c(Br)c1	1	-3	5	36*	1	-23	16*
Cc1ccc(C(=O)Nc2nc(=O)n(C(=O)c3ccccc3C)s2)cc1	2	-3	0	19*	3	-3	31*
Cc1cccc(-c2c3c(nc4c2c(=O)n(C)c(=O)n4C)-c2ccccc2C3O)c1 (stereo unspecified)	0	2	0	2	-15	0	x
CN1CCN(c2nc(-c3ccc(Cl)cc3)cc(=O)[nH]2)CC1	-1	-3	-3	-8	-7	-2	x
NC(=S)Nc1cccc2cc3ccccc3cc12	1	8	-2	42*	-10	4	113*
O=S(=O)(NC1CCCCC1Sc1ncccn1)c1ccc(Cl)cc1 (stereo unspecified)	2	1	3	-13	-6	2	x
COc1ccc(NC(=O)CCC(=O)Nc2nnc(C3CCCCC3)s2)c(OC)c1	0	-4	-2	-2	1	-2	x
CC1CCN(C(=O)C(C)NCc2ccc(F)cc2)CC1 (stereo unspecified)	1	1	1	36*	2	3	3
COc1cc(C(=O)NNC(=S)Nc2ccc(S(N)(=O)=O)cc2)cc(OC)c1OC	1	-1	1	7	5	-2	x
CN(CC(=O)Nc1ccc(F)cc1)C(=O)C1CC(=O)N(Cc2ccccc2)C1 (stereo unspecified)	-1	3	0	-8	2	2	x
Cc1ccc(S(=O)(=O)Nc2cc3c(C(=O)Nc4ccccc4)c(C)oc3c3ccccc23)cc1	0	3	-2	25*	5	2	40*
Cc1c2cc[n+](CCN3CCCCC3)cc2c(C)c2c1[nH]c1ccc(O)cc12	-13	4	6	15	2	x	x
Cc1cc(NC(=O)COC(=O)C2CCC(=O)N2)c([N+](=O)[O-])cc1C (stereo unspecified)	0	-2	-2	-4	-7	2	x
Nc1c(NCc2ccccc2)c(=O)[nH]c(=O)n1Cc1ccccc1	17	0	7	15*	-14	7	16
Cc1ccc(OCC(=O)Nc2cc(C(=O)O)cc(C(=O)O)c2)cc1C	0	-1	6	-2	-7	3	x
CN1CCN(C(=O)c2ccc3c(c2)N(Cc2ccccc2F)C(=O)c2ccccc2S3=O)CC1 (stereo unspecified)	1	4	-6	16*	1	0	6
CCCCC1=CC2=C(c3ccco3)C(=O)C(C)(OC(=O)c3ccc(OC)cc3)C(=O)C2=CN1Cc1ccccc1 (stereo unspecified)	2	4	3	-17	-30	12	x
CCCCCCc1cc2cc(S(=O)(=O)c3ccc(F)c(Cl)c3)c(=O)oc2cc1O	4	-15	-1	84*	-10	x	-51
CCOc1ccc(N=Cc2ccc([N+](=O)[O-])cc2)c(O)c1	x	x	x	43*	x	x	1
OC(CN1CCCCC1)c1ccc2c3c(cccc13)CC2 (stereo unspecified)	3	-1	1	70*	0	x	3
O=C(O)c1ccc(Cl)c(NC(=O)C2CCN(S(=O)(=O)c3cccs3)CC2)c1	x	x	x	-10	x	x	x
COc1ccc(NC(=O)CNC(c2ccccc2)c2ccccc2)cc1Cl	2	-4	u	18*	6	0	-8
CC1CCN(C(=O)C2CCN(c3ncnc4c3nc3n4CCCCC3)CC2)CC1	-1	-4	2	20*	4	1	-1
Cc1ccccc1NC(=S)N1CCN(c2ccccc2)CC1	-3	-3	0	-5	-9	-3	x

High-throughput results from PubChem.
